Bioassay records deposited in PubChem by several laboratories.
In the library only some 4.6% were active in any assay of this set; here they are far more common.
SKKanGAS inh: blocks kanamycin growth of S. pyogenes SKKanGAS strain; BacTiter-Glo, 6 h; inhibition, % at 7.5 µM; 300,000 tested, 1.3% active;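 active means mean replicate score, as percent of positive control median, at least 50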;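 further: strain carries kanamycin resistance gene driven by streptokinase promoter and grows in 40 µg/ml kanamycin; loss of luminescence reflects streptokinase promoter inhibition or plain growth inhibition; 0% = median of DMSO wells and 100% = positive control at its reference dose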
tim23-1 inh: growth inhibitors of tim23-1 mutant yeast; S. cerevisiae tim23-1 growth, BacTiter-Glo luminescence, 24 h; inhibition, % at 20 µM; 330,000 tested, 1.3% active; AID 463212;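 active means growth inhibition of the mutant yeast at or above 50%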;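 further: temperature-sensitive mutant grown at 25 °C; plate controls were DMSO-treated mutant yeast for no effect and medium wells lacking yeast for full effect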
NALP3 yeast inh: NALP3 inhibition in yeast; Yeast reconstituted NLRP3/ASC/caspase-1, beta-gal luminescence, 24 h; inhibition, % at 10 µM; 330,000 tested, 0.39% active; AID 2825;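 active means inhibition of 50% or more; inactive means inhibition below 50%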;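 further: plate controls were induced DMSO wells for no effect and uninduced yeast grown without galactose for full effect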
tim10-1 inh: growth inhibitors of tim10-1 mutant yeast; S. cerevisiae tim10-1 ts strain growth, BacTiter-Glo, 24 h; inhibition, % at 20 µM; 330,000 tested, 2.2% active; AID 463190;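 active means inhibition of at least 40%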;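 further: mutant grown at 25 °C; 0% = DMSO wells with yeast and 100% = wells holding no yeast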
TIM10 inh: inhibits growth of TIM10 yeast strain; S. cerevisiae TIM10 strain growth, BacTiter-Glo luminescence, 24 h; inhibition, % at 10 µM; 330,000 tested, 1.4% active; AID 463195;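 active means inhibition of 40% or more at the single tested concentration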;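 further: wild-type TIM10 isogenic control strain grown at permissive 25 °C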
TIM10 conf: TIM10 yeast growth inhibition, confirmed; shares compounds with TIM10 inh; S. cerevisiae tim10 strain growth, BacTiter-Glo luminescence, 24 h; inhibition, % at 10 µM; 4,600 tested, 63% active; AID 463215;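 active means inhibition of yeast growth at or above a set limit in either of two replicates at 10 µM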;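 further: this counterscreen used the strain with wild-type TIM10; 0% = yeast with DMSO and 100% = medium wells lacking yeast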
tim23-1 conf: tim23-1 yeast growth inhibition, confirmed | shares compounds with tim23-1 inh | inhibition, % at 20 µM | S. cerevisiae tim23-1 growth, BacTiter-Glo luminescence, 24 h | 4,400 tested, 83% active;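 active means inhibition above about 39% in either of two replicate wells at 20 µM, limit read from the data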;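 further: temperature-sensitive tim23-1 mutant grown at 25 °C; 0% = DMSO wells with yeast and 100% = medium wells without yeast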
Active calls of the source: *; · = no result given.

SMILES | SKKanGAS inh | tim23-1 inh | NALP3 yeast inh | tim10-1 inh | TIM10 inh | TIM10 conf | tim23-1 conf
Cc1cc(C)c(C(=O)OCC(=O)Nc2cccc(S(=O)(=O)N3CCCCC3)c2)c(C)c1 | 1.4 | 19.3 | 3.4 | 14.5 | 6.0 | · | ·
O=C(CCc1ccccc1)N1CCCC(Nc2ccc(F)cc2)C1 (centres undefined) | 1.5 | 24.4 | 6.6 | 19.6 | -0.2 | · | ·
CCOC(=O)C1CN(S(=O)(=O)c2ccccc2)c2cc(S(=O)(=O)CC)ccc2O1 (centres undefined) | -0.3 | 5.8 | 15.3 | 27.4 | 7.6 | · | ·
O=C(Nc1ccc2cn[nH]c2c1)c1c(Cl)cccc1Cl | 10.1 | 7.1 | -0.1 | 16.6 | 16.5 | · | ·
CCOC(=O)c1cc(-c2ccncc2)nc2c1c(C)nn2C | -0.7 | 53.2* | 24.1 | 37.3 | 45.3* | 41.4* | 50.8*
CCn1c(CSc2nc3ccccc3s2)nc2ccccc21 | 5.7 | 53.6* | 17.6 | 37.3 | 51.3* | 44.2* | 51.5*
O=C(O)c1ccc(CSc2nnc(-c3ccccc3)n2-c2ccccc2)cc1 | -5.2 | 2.9 | 5.2 | 18.0 | -1.0 | · | ·
COc1cc(C(=O)/C=C/c2cccnc2)ccc1O | 6.6 | 15.4 | 23.4 | 26.3 | 6.8 | · | ·
CCOC(=O)N1CCC2(CC1)C(C#N)=C(N)Oc1c2c(C)nn1-c1cccc(Cl)c1 | 17.4 | 58.4* | 13.2 | 30.8 | 43.8* | 30.1 | 58.0*
CCC(O)(CC)C(=O)N/N=C/c1cc(Br)cc(Br)c1O | 89.2* | 66.9* | 14.2 | 14.0 | 57.9* | 49.0* | 73.0*
CCOC(=O)c1cn2nc(-c3ccc(OC)cc3)cc2nc1C1CCN(C(=O)OC(C)(C)C)CC1 | 23.1 | 26.6 | 17.3 | 36.0 | -1.7 | · | ·
O=S(=O)(c1cccc(COc2ccc(Cl)cc2Cl)c1)N1CCOCC1 | -2.3 | 29.3 | -2.0 | 24.4 | -13.1 | · | ·
Fc1ccc2[nH]c3c(N4CCc5ccccc5C4)ncnc3c2c1 | 21.0 | 14.0 | 15.9 | 6.8 | 17.6 | · | ·
CCOC(=O)N1CCC2(CC1)C(C#N)=C(N)Oc1c2sc2nc(C)cc(C)c12 | 30.9 | 60.8* | 5.7 | 36.3 | 51.0* | 36.0* | 51.2*
Cc1cccc(N2C(=O)CC(Sc3ncn[nH]3)C2=O)c1 (centres undefined) | -4.8 | 23.9 | 18.5 | 29.7 | 27.0 | · | ·
NCCCCCc1nnc(SCc2ccc(Cl)c(Cl)c2)o1 | 8.1 | 4.0 | 28.6 | 5.5 | 17.1 | · | ·
OCC[C@H]1C[C@@H](O)[C@H](O)[C@]2(Cc3ccccc3CO2)O1 | · | 5.3 | 15.2 | 3.1 | 6.1 | · | ·
O=C(NC(=S)Nc1ccc(O)cc1)C1CCCC1 | · | 54.5* | 11.7 | 38.0 | 43.6* | 33.3* | 54.5*
CCc1nnc(NC(=O)c2nc(S(=O)(=O)Cc3ccccc3)ncc2Cl)s1 | -0.3 | 13.7 | 16.1 | 18.9 | 16.1 | · | ·
Cc1ccnc2c1ccc1c(C)ccnc12 | · | 70.9* | 35.4 | 35.4 | 50.0* | -28.2 | 59.7*
O=Nc1ccc(NOC(=O)c2ccccc2Br)cc1 | 3.4 | 56.6* | 26.8 | 20.3 | 61.5* | 59.9* | 72.9*
CCn1ccnc1CN(C)Cc1cn[nH]c1-c1ccc(OC)c(F)c1 | -5.3 | 16.5 | 6.6 | 3.9 | -11.5 | · | ·
CCOC(=O)C1CCN(S(=O)(=O)c2ccc3c(c2)CCN3C(=O)C2CCC2)CC1 | -0.9 | 50.7* | 14.2 | 1.2 | 61.9* | 20.5 | 66.3*
O=C(CSc1ccc2ccccc2n1)N/N=C/c1ccc(O)cc1 | 10.5 | 19.7 | 11.9 | 0.6 | 7.0 | · | ·
Cn1c(C(=O)Nc2ccc3c(c2)OCCO3)cc2sccc21 | -3.2 | 56.2* | 27.9 | 17.7 | 55.7* | 19.2 | 43.5*
SMILES | SKKanGAS inh | tim23-1 inh | NALP3 yeast inh | tim10-1 inh | TIM10 inh | TIM10 conf | tim23-1 conf
CC(=C\c1ccccc1)/C=C1/SC(=S)N(CCCC(=O)O)C1=O | 24.1 | 18.0 | 2.1 | 7.7 | -0.8 | · | ·
CN(C)S(=O)(=O)Oc1ccsc1C(=O)Nc1cccc(Cl)c1 | -3.7 | 26.2 | 24.3 | 30.7 | 22.4 | · | ·
N/C(=N\OC(=O)c1cccc(Br)c1)c1ccc(Br)cc1 | 4.2 | 12.6 | 16.7 | -30.9 | 4.2 | · | ·
COc1ccc(CC(=O)N(C)CC(=O)Nc2ccc(F)cc2)cc1S(=O)(=O)N1CCOCC1 | · | 13.4 | 16.9 | 9.8 | 0.1 | · | ·
O=C(N/N=C/c1ccc(F)cc1)c1cc(-c2ccc3c(c2)OCO3)n[nH]1 | -0.7 | 9.9 | -1.8 | 3.1 | 12.2 | · | ·
CCOC(=O)CSc1c(-c2cccs2)[nH]c2ccccc12 | 23.1 | 54.6* | 7.7 | 31.4 | 48.7* | -17.2 | 52.0*
O=C1/C(=C/c2ccc(O)cc2)COc2ccccc21 | 12.1 | 77.6* | 49.1 | 39.3 | 46.3* | 35.8* | 49.9*
O=C(CCl)Nc1cccc(-c2cnc3ccccc3n2)c1 | 5.4 | 63.3* | -3.6 | 34.2 | 40.4* | 0.5 | 40.4*
O=C(N/N=C/c1ccccc1O)c1ccc2c(c1)OCO2 | 104.7* | 66.8* | 14.7 | 30.8 | 50.5* | 43.1* | 74.2*
CCOC(=O)/C(C#N)=C/c1cc2ccc(C)cc2nc1Cl | 6.3 | 56.2* | 14.9 | 22.1 | 42.1* | 6.7 | 63.5*
Cc1ccccc1-c1nc2cc(NC(=O)C3CC3)ccc2o1 | -8.7 | 70.7* | 34.7 | 16.0 | 62.9* | 54.0* | 74.7*
O=C(/C=C/c1cccc([N+](=O)[O-])c1)c1ccco1 | -1.7 | 63.9* | 23.3 | 34.6 | 62.5* | 76.0* | 2.6
O=C(N/N=C/c1cc(Br)cc(Br)c1O)c1ccncc1 | 68.7* | 64.7* | 25.7 | 28.1 | 45.4* | 51.2* | 65.2*
COc1ccc(OCCCC(=O)ON=C(N)c2ccccc2Cl)cc1 | · | 31.5 | 19.8 | 23.8 | 39.0 | · | ·
COc1ccc(N=Cc2cc(Cc3ccccc3Cl)cc([N+](=O)[O-])c2O)cc1OC | 40.1 | 80.4* | 16.2 | 12.3 | 60.2* | 48.1* | -27.1
CSC1=NC(=O)/C(=C\c2cccc3ccccc23)S1 | · | 76.1* | 0.3 | 11.7 | 41.5* | 25.8 | 51.3*
CCC1CCCCN1CCCNC(=O)c1ccc(CS(=O)(=O)c2ccccc2OC)o1 (centres undefined) | -1.1 | -12.4 | 14.1 | -1.1 | -2.5 | · | ·
COC(=O)c1ccc(C(=O)OC)c(NC(=O)CSc2cccc[n+]2[O-])c1 | -3.6 | 69.4* | 7.9 | 27.7 | 41.2* | 14.1 | 74.7*
CCOc1cc(NC(=O)c2ccccc2OC)c(OCC)cc1NC(=O)c1ccccc1 | 0.7 | -16.8 | 6.8 | -19.4 | -0.2 | · | ·
CCCCN=Cc1sc2ccc(OCC)cc2c1O | -6.9 | 57.7* | -14.8 | 30.8 | 43.3* | 27.5* | 53.7*
CC1CC(C)CN(C(=S)Nc2ccc(SC(F)F)cc2)C1 (centres undefined) | 1.3 | 54.2* | 26.1 | 34.0 | 52.4* | -1.9 | 52.4*
Cc1ccc(CSc2nnc(-c3cccs3)n2C)cc1 | 2.0 | 42.9 | 25.0 | 23.2 | 25.3 | · | ·
CC(C)c1ccc(NC(=O)Cc2c(C(=O)O)n(C)c3ccccc23)cc1 | 4.4 | 15.9 | 10.2 | -3.7 | 13.1 | · | ·
O=C(Nc1ccc2oc(-c3ccccc3F)nc2c1)c1ccc2c(c1)OCCO2 | 20.9 | 59.9* | 19.9 | 39.1 | 45.6* | 35.6* | 69.6*
